The record followed here is PubChem BioAssay.

The subject of experiment [1] is PRMT1 (protein arginine N-methyltransferase 1). The experiment in a line: small molecules binding arginine methyltransferase PRMT1 – biochemical, small-molecule microarray, 635 nm fluorescence, primary screen (AID 1088).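 Also: binding of Prmt1 protein to compounds spotted on small-molecule microarray slides.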 The settings on record: higher = more signal.
A short description of experiment [2]: growth effects on S. cerevisiae YJM789 – YJM789 clinical isolate, OD600, 24 h, basal, primary screen (AID 1089).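 Also: growth of clinical yeast isolate S. cerevisiae YJM 789 seeded 1000 cells per well; test concentration not given here.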 To be noted: higher = more signal, called active from +8 up or from −8 down.
A short description of experiment [3]: S. pombe growth modifiers, basal conditions – strain 972, OD600, 24 h, no modulator, primary screen (AID 1090).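 Also: basal condition with compound alone and no growth modifier present; test concentration not given here.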 To be noted: S. pombe 972 growth, higher = more signal, called active from +8 up or from −8 down.
A short description of experiment [4]: budding yeast growth modifiers under rapamycin – strain BY4716, OD600, 96 h, primary screen (AID 1091). Also: test concentration not given here. The settings on record: S. cerevisiae BY4716 + rapamycin, higher = more signal, called active from +8 up or from −8 down.
In experiment [5] the target is Torsin-1A-interacting protein 2 (Homo sapiens) (UniProt Q8NFQ8). The experiment can be described thus: small molecules binding lysate-expressed LULL1 – cell lysate, human LULL1 lysate, 635/667 nm fluorescence, primary screen (AID 1092).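 Also: probe is lysate of COS7 cells overexpressing human LULL1; score merges per-feature 667 nm fluorescence with signal-to-noise.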 The settings on record: small-molecule microarray, hLULL1 lysate binding, 635 nm fluorescence; higher = more signal.
Experiment [6] can be described thus: optical density change of DRC41 E. coli – strain DRC41, OD650, 24 h, E. coli filamentation project, primary screen (AID 1093).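 Also: MC1000 strain lacking acrAB efflux and sulA so SOS filamentation is blocked; test concentration not given here.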 To be noted: E. coli DRC41 growth, higher = more signal, called active from +8 up or from −8 down.
A short description of experiment [7]: probe aLefty2 binding to arrayed compounds – biochemical, biotinylated probe, 635/667 nm fluorescence, primary screen (AID 1094).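 Also: score merges spot fluorescence near 667 nm with spot signal-to-noise ratio.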 To be noted: small-molecule microarray, higher = more signal.
For experiment [8], the system named is Noggin (protein binding on small-molecule microarray). The experiment can be described thus: small molecules binding Noggin protein – biochemical, 635/667 nm fluorescence, primary screen (AID 1095).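 Also: score merges 667 nm feature fluorescence with signal to noise over triplicate slides.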 To be noted: 635 nm fluorescence, higher = more signal.
The target of experiment [9] is Neurogenic locus notch homolog protein 3 (Homo sapiens) (UniProt Q9UM47). The experiment in a line: small molecules binding NOTCH3 protein – biochemical, 635/667 nm fluorescence, primary screen (AID 1096). The settings on record: small-molecule microarray, 635 nm fluorescence, higher = more signal.
The nature of experiment [10]: probe aEGFR binding to arrayed compounds – biochemical, biotinylated probe, 635/667 nm fluorescence, primary screen (AID 1097).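 Also: probe is a biotinylated anti-EGFR antibody binding compounds printed on slides; score combines fluorescence near 667 nm and signal to noise of each spot.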 To be noted: small-molecule microarray, higher = more signal.
For experiment [11], the system named is Plasmodium falciparum Sir2 (PF13_0152, Sir2A). The experiment in a line: Plasmodium falciparum Sir2A binding compounds – biochemical, small-molecule microarray, 635 nm fluorescence, primary screen (AID 1098).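 Also: score merges spot fluorescence intensity with its signal-to-noise ratio.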 To be noted: fluorescence 635 nm, higher = more signal.
A short description of experiment [12]: probe aDKK1 binding to arrayed compounds – biochemical, biotinylated probe, 635/667 nm fluorescence, primary screen (AID 1099).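 Also: score merges 667nm spot fluorescence with signal to noise across triplicate slides; reference of the scale not given here.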 To be noted: small-molecule microarray, higher = more signal.
The nature of experiment [13]: probe aCHRDL2 binding to arrayed compounds – biochemical, biotinylated probe, 635/667 nm fluorescence, primary screen (AID 1100). To be noted: small-molecule microarray, higher = more signal.
The nature of experiment [14]: change in splice reporter luminescence, either direction, cell-based, HEK293, spliceosome inhibition project, primary screen (AID 1101).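 Also: HEK293 cells carrying a splicing-competent luciferase reporter gene; test concentration not given here.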 The settings on record: HEK293 splicing luciferase reporter, 24 h, higher = more signal, called active from +8 up or from −8 down. On the technique in general: A reporter such as luciferase makes a cellular process visible.
Experiment [15] concerns the target Fibroblast growth factor 10 (Homo sapiens) (UniProt O15520). The experiment in a line: compounds binding fibroblast growth factor 10 – biochemical, small-molecule microarray, 635 nm fluorescence, primary screen (AID 1102). The settings on record: FGF10 binding, fluorescence 635 nm, higher = more signal.
In experiment [16] the test system is glycogen synthase kinase-3 (GSK3A per assay name; protocol says GSK3B). The experiment in a line: compounds binding glycogen synthase kinase-3 – biochemical, small-molecule microarray, 635 nm fluorescence, GSK3A, primary screen (AID 1103). Also: the record names both GSK3A and GSK3B. The settings on record: fluorescence 635 nm, higher = more signal.
Experiment [17] has as its target Epidermal growth factor receptor (Homo sapiens) (UniProt P00533). The experiment can be described thus: compounds binding epidermal growth factor receptor – biochemical, small-molecule microarray, 635 nm fluorescence, primary screen (AID 1104).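 Also: score merges 667 nm emission intensity with spot signal to noise over triplicate slides.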 The settings on record: EGFR binding, higher = more signal.
Experiment [18] addresses Follistatin-related protein 3 (Homo sapiens) (UniProt O95633). The experiment in a line: compounds binding follistatin-related protein 3 – biochemical, small-molecule microarray, 635 nm fluorescence, primary screen (AID 1105).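 Also: score merges emission near 667 nm and signal to noise per printed spot across three slides.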 The settings on record: FSTL3 binding, higher = more signal.
For experiment [19], the target named is Dickkopf-related protein 1 (Homo sapiens) (UniProt O94907). The experiment can be described thus: small molecules binding DKK1 protein – biochemical, small-molecule microarray, 635 nm fluorescence scan, primary screen (AID 1106).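 Also: score merges emission near 667 nm with signal to noise over three replicate slides.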 The settings on record: higher = more signal.
Experiment [20] relates to Inhibin beta A chain (activin A). The experiment in a line: small molecules binding activin A – biochemical, small-molecule microarray, 635 nm fluorescence scan, primary screen (AID 1107).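 Also: mouse activin A protein probed at 4.33 µg/mL on printed slides; score merges bound-protein fluorescence near 667 nm with spot signal-to-noise.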 The settings on record: INHBA, higher = more signal.

Activity calls are given as the source filed them.

Chain of Torsin-1A-interacting protein 2 (Homo sapiens) (Q8NFQ8 whole entry, looked up): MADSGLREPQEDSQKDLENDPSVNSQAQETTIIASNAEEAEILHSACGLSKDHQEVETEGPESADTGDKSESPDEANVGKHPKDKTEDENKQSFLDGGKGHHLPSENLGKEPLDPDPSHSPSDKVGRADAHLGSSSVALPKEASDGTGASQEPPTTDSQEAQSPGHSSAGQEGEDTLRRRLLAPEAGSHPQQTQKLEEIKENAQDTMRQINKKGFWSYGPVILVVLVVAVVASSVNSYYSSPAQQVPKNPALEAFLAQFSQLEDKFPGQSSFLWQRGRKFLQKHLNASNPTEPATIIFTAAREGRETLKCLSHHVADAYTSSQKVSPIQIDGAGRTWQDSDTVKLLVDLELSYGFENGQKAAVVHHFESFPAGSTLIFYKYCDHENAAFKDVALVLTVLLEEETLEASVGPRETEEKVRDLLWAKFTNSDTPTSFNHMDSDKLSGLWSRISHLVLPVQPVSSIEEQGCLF
Chain of Follistatin-related protein 3 (Homo sapiens) (O95633 whole entry, looked up): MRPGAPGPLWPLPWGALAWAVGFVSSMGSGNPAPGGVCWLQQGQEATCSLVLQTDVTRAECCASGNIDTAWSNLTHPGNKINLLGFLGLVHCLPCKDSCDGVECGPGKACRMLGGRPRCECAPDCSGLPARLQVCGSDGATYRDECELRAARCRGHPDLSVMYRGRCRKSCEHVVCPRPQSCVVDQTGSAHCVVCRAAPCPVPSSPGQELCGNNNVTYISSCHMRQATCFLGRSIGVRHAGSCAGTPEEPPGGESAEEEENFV
Chain of Dickkopf-related protein 1 (Homo sapiens) (O94907 whole entry, looked up): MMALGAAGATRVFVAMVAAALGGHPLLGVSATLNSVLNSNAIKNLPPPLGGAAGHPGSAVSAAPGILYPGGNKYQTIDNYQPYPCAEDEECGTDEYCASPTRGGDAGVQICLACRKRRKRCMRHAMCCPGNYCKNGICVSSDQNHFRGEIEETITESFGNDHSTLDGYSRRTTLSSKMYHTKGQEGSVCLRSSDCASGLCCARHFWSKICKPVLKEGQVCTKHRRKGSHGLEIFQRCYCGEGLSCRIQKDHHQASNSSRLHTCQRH
Chain of Neurogenic locus notch homolog protein 3 (Homo sapiens) (Q9UM47 whole entry, looked up): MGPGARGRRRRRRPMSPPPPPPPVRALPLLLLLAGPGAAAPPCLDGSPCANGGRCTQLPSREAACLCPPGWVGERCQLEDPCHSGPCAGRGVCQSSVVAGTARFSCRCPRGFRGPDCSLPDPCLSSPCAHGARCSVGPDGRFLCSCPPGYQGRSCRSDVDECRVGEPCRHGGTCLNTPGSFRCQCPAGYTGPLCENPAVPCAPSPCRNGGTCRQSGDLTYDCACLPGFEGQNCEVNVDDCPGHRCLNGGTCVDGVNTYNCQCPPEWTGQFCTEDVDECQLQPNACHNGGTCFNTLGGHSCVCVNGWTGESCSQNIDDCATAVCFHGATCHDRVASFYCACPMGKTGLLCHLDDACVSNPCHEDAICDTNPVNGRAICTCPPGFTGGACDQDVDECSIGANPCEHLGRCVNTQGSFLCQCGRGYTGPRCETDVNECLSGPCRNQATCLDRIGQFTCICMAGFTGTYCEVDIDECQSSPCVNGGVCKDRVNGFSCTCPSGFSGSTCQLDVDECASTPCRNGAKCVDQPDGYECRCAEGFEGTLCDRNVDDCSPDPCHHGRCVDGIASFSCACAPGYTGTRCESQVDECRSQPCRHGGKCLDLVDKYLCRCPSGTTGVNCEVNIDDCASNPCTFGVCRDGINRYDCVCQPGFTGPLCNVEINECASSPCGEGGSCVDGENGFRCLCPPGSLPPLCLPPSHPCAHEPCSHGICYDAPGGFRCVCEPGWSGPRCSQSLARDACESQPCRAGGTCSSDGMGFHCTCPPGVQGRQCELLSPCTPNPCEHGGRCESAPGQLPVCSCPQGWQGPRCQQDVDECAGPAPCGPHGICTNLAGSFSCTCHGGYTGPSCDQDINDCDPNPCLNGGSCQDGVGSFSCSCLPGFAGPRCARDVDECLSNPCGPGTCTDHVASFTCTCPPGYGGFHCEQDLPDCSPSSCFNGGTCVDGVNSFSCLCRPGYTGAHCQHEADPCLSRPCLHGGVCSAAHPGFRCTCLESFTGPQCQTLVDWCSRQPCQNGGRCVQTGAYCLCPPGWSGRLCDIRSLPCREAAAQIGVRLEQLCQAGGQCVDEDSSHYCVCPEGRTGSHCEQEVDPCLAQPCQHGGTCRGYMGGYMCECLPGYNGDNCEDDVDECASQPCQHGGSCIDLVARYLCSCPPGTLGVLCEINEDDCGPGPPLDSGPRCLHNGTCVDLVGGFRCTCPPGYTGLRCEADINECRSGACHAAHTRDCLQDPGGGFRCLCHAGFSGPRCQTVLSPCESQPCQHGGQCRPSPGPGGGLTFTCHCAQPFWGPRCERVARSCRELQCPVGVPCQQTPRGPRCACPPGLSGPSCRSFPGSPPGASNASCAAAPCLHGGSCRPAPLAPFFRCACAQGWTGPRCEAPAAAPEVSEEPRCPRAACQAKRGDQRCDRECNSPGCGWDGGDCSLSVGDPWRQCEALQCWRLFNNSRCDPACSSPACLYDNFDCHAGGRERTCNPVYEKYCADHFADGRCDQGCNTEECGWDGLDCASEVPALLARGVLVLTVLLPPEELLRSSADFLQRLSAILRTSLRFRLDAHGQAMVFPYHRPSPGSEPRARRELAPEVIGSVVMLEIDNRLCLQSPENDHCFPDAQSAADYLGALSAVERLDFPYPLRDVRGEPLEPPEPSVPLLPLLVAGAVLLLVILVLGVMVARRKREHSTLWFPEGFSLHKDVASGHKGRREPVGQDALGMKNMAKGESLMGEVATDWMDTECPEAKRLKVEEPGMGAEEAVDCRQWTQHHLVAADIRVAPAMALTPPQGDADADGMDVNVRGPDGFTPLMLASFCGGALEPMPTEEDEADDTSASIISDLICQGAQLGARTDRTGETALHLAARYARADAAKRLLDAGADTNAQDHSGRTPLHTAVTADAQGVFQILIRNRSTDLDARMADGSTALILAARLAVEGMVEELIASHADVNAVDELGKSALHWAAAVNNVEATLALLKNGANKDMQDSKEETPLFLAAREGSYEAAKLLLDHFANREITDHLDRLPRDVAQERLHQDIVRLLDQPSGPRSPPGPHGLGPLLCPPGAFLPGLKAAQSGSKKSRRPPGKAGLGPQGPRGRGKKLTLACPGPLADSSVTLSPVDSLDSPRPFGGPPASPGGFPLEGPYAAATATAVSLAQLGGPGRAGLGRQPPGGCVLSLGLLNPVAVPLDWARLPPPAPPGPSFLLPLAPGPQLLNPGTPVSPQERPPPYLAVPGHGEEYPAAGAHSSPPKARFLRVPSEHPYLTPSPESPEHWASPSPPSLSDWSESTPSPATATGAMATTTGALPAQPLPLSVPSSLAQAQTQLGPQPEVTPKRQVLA
Chain of Epidermal growth factor receptor (Homo sapiens) (P00533 whole entry, looked up): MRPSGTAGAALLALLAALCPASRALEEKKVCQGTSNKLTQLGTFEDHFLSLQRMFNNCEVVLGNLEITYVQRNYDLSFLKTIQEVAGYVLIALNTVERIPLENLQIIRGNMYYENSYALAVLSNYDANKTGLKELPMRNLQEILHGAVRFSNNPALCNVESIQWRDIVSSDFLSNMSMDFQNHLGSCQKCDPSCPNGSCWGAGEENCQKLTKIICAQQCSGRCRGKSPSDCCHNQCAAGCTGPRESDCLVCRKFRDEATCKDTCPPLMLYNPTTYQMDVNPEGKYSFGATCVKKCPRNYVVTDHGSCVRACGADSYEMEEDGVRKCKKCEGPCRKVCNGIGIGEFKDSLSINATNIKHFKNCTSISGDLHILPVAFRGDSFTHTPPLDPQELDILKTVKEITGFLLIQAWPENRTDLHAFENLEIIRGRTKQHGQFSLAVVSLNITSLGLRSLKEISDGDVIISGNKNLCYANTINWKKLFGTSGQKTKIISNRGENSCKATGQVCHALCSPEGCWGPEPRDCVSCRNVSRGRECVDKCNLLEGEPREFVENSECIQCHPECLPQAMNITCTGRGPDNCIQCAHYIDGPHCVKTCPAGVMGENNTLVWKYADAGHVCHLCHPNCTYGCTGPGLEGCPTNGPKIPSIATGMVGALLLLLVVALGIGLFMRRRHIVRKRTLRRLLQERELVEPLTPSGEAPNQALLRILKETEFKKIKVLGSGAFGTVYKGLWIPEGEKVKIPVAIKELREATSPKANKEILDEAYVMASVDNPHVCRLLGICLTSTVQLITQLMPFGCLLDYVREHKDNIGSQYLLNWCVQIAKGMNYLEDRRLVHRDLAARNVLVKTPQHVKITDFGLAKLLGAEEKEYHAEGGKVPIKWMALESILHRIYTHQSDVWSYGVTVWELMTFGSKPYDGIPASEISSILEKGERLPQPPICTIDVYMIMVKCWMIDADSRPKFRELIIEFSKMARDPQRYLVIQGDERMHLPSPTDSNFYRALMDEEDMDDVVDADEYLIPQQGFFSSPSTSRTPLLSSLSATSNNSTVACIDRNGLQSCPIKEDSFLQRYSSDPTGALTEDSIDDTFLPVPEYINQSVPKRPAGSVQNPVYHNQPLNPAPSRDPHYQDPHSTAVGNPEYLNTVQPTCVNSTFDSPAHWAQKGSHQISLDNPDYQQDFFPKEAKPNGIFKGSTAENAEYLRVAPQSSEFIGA
Chain of Fibroblast growth factor 10 (Homo sapiens) (O15520 whole entry, looked up): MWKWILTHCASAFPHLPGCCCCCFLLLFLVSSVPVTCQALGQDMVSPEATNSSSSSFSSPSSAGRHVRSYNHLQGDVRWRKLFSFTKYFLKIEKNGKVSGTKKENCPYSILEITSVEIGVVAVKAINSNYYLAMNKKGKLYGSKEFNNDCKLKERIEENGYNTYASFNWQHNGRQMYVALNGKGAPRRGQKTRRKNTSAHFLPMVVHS

As to `C[C@H]1COC(=O)[C@H](Cc2ccccc2)NC(=O)[C@@H](C)COC(=O)[C@H](Cc2ccccc2)NC1=O`, the composite z-score was 1.57 in experiment [1]; 1.92 in experiment [5]; -0.243 in experiment [7]; 0.996 in [8]; 1.13 in experiment [9]; -0.0781 in [10]. Moreover, the composite z-score is 0.692 in [11]; -0.165 in experiment [12]; -0.563 in [13]; 0.632 in [15]; 0.847 in [16]; 0.485 in experiment [17]. Also, the values for the composite z-score in experiment [18], in [19] and in experiment [20] were 0.897, 1.11 and -0.687, respectively. Moreover, the z-score in experiment [2] is -0.743 (inactive); in experiment [3], -1.27 (inactive); in experiment [4] it was -0.278 (inactive); in experiment [6], -0.208 (inactive); in experiment [14], -1.67 (inactive).
With `C[C@]1(C(=O)NCc2ccccc2)c2ccccc2C(=O)N(Cc2cc(C(F)(F)F)cc(C(F)(F)F)c2)[C@H]1c1ccc(CO)cc1`, the composite z-score in experiment [1] was determined as 1.58; in experiment [5] it was 1.51; in [7], 0.339; in experiment [8], 0.583; in experiment [9], 0.655; in experiment [10], 0.18. Further, the composite z-score in experiment [11] is 0.643; in experiment [12], 0.698; in experiment [13], 0.778; in [15], 0.894; in experiment [16] it was 1.18; in experiment [17] it was 0.123. Moreover, the composite z-score in [18] was 0.439; in experiment [19] it was 0.419; in experiment [20] it was 0.856. The z-score was -2 (inactive) in experiment [2]; -3.22 (inactive) in experiment [3]; -2.11 (inactive) in [4]; 2.13 (inactive) in experiment [6]; -1.73 (inactive) in experiment [14].
Consider `COc1cccc([C@@H]2[C@@H](C)CC[C@H]3C(=O)N(C)[C@@H](C(C)C)C(=O)N23)c1`, for which the composite z-score in experiment [1] is -0.652; in experiment [5] it was 0.21; in [7], -0.0113; in experiment [8], 0.375; in [9], 0.374; in [10], -0.111. Moreover, the composite z-score in experiment [11] is 0.516; in experiment [12], -0.22; in experiment [13], -0.532; in [15], 0.266; in experiment [16], 0.649; in experiment [17] it was 0.418. In addition, the results for the composite z-score in [18], in experiment [19] and in experiment [20] were 0.472, 0.782 and 0.428, respectively. Also, the z-score in experiment [2] was -0.0534 (inactive); in [3] it was -0.719 (inactive); in experiment [4], 0.369 (inactive); in experiment [6], 0.652 (inactive); in experiment [14], 0.223 (inactive).
As to `C=CC[C@]1(C(=O)O)N=C(c2ccc(OCCCO)cc2)O[C@H]1c1ccccc1`, the composite z-score in experiment [1] is 0.707; in experiment [5] it was 3.29; in experiment [7], -0.0199; in [8], -1.1; in experiment [9], -0.888; in experiment [10], -0.0936. Also, the composite z-score is 1.43 in experiment [11]; 0.518 in experiment [12]; 0.838 in [13]; -0.0023 in experiment [15]; -0.517 in [16]; -1.13 in [17]. The composite z-score in [18] is -1.02; in [19], -0.968; in experiment [20], 0.654. Also, the z-score in [2] is -0.435 (inactive); in experiment [3], -2.83 (inactive); in [4], -1.08 (inactive); in experiment [6] it was 0.597 (inactive); in [14] it was -0.893 (inactive).
Consider `COc1cc2c(cc1OC)CN(C(=O)[C@@H]1[C@H]3C(=O)O[C@H](c4ccccc4)[C@H](c4ccccc4)N3[C@H](c3ccccc3OCCO)[C@@]13C(=O)Nc1ccccc13)CC2`, for which the composite z-score was 1.55 in experiment [1]; 1.76 in experiment [5]; -0.301 in experiment [7]; 0.208 in experiment [8]; 1.05 in experiment [9]; -0.198 in experiment [10]. Besides, the composite z-score in experiment [11] is 1.6; in experiment [12], -0.682; in experiment [13], -0.73; in experiment [15] it was 0.748; in [16], 1.29; in experiment [17] it was 0.0883. Besides, the composite z-score in experiment [18] is 0.317; in experiment [19], -0.134; in experiment [20] it was 0.358. The z-score in experiment [2] is 2.39 (inactive); in [3] it was 1.19 (inactive); in experiment [4] it was 5.58 (inactive); in [6], 1.92 (inactive); in [14] it was -0.239 (inactive).
